Test results from PMC4336329 (PLoS ONE, 2015).
The campaign covered roughly 310,000 compounds. About 14,000 (4.5%) showed an effect of 50% or more. Effects have a minus sign here. The sample holds strong results, similar compounds and a random draw of the others, so the mix is not that of the screen.

Molecular target: human ether-à-go-go-related gene (hERG) potassium channel (human, UniProt Q12809)
Assay: primary screen, population patch clamp on CHO cells stably expressing hERG; higher = less effect of the substance
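Also: peak tail current of the secondary pulse compared with the same well before compound.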

Chain of human ether-à-go-go-related gene (hERG) potassium channel (Q12809 whole entry, looked up): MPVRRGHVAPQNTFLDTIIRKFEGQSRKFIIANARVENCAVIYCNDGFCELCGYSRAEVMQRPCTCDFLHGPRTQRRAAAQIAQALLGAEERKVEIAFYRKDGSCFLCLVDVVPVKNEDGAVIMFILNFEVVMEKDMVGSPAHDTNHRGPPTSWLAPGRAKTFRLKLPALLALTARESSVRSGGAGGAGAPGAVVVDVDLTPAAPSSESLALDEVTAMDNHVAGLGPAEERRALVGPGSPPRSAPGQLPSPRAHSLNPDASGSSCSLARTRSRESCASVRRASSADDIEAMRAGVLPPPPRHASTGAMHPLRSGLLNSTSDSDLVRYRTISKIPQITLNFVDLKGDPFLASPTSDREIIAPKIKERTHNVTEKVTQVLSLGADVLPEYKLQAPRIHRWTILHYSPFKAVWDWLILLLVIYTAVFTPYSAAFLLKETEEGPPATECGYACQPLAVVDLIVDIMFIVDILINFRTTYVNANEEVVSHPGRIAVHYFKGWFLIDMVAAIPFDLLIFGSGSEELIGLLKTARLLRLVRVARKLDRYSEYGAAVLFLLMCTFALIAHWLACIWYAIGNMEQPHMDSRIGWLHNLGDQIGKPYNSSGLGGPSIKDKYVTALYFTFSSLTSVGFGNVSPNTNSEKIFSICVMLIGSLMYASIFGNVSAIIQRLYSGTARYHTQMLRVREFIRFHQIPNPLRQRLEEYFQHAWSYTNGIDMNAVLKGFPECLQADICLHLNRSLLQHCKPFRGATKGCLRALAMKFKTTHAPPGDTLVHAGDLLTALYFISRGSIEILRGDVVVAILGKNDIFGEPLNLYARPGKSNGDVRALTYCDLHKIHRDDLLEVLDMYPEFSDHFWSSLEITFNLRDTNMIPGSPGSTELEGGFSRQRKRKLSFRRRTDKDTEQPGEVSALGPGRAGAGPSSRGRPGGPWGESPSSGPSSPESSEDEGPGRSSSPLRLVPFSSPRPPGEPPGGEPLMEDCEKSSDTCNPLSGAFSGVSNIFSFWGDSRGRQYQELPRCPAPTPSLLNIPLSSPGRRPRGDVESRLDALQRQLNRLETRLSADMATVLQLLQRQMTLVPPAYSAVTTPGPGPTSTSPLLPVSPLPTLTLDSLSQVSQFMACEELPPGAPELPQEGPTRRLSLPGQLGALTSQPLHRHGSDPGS

SMILES | hERG current change (%, negative = inhibition) at 10uM [%]
COc1ccc(C2=NCC(CSc3nccc(=O)[nH]3)S2)cc1 (centres unmarked) | 1.52
COc1ccccc1NC(=O)CSc1nnc(Cn2c(=O)sc3ccccc32)n1C | -44
Cc1ccc(S(=O)(=O)N(CC(=O)NCc2ccco2)Cc2ccc(F)cc2)cc1 | -67.1
CCCCN1C=C(C(=O)OC)C(c2ccccc2C(F)(F)F)C(C(=O)OC)=C1 | -1.84
CCN(CC)CCCN(C(=O)c1ccco1)c1nc(-c2ccc(Cl)cc2)cs1.Cl | -71.2
Cc1cc(NC(CC(C)C)C(=O)O)nc(Cc2ccccc2)n1 (centres unmarked) | 9.96
CCOC(=O)CNC(=O)c1cnc(Nc2ccccc2OC)c2ccccc12 | 5.33
COC(=O)N1[C@H](C)C=C[C@]1(Cc1ccccc1)C(=O)NCCCNc1ncc(C(F)(F)F)cc1Cl | -10.5
O=C(CCCSc1nnc(-c2cccs2)n1CC1CCCO1)c1ccccc1 (centres unmarked) | -65.1
Cc1[nH]n(-c2cccc([N+](=O)[O-])c2)c(=O)c1-c1ccccc1 | 15.8
COC(=O)C1CCN(C(=O)N2CCOCC2)CC1 | 5.68
Cc1cc(C)n(C(=O)Cn2nc(C)c(Br)c2C)n1 | 14
O=C(NCc1cccs1)c1ccccc1[N+](=O)[O-] | -11.4
CCCCOc1ccc(C(=O)N2CCNC(=O)C2CC(=O)OC(C)C)cc1 (centres unmarked) | 13.1
O=C(NCc1ccccc1)c1cccn(Cc2ccccc2)c1=O | -29.3
O=C(Nc1ccccn1)c1cccc(S(=O)(=O)N2CCOCC2)c1 | -6.45
CCn1c(SCC(=O)Nc2ccc(C(C)=O)cc2)nc2nc3c(cc2c1=O)CCCC3 | -20.5
CCOC(=O)C1(Cc2cccc(F)c2)CCN(Cc2c(C)nn(CC)c2C)CC1 | -41.4
O=C1OC(c2ccc(Br)cc2)=N/C1=C\N1CC2CC(C1)c1cccc(=O)n1C2 (centres unmarked) | -45.2
COc1ccc(S(=O)(=O)N2CCN(C3Cc4ccccc4C3)CC2)cc1 | 11.8
CCN(CC(=O)NC1CCS(=O)(=O)C1)S(=O)(=O)c1cc(C)ccc1C (centres unmarked) | 10.2
O=C(Cc1ccccc1[N+](=O)[O-])N1CCN(c2ccccc2F)CC1 | 3.23
CCOc1ccc(CCNC(=O)CSc2cc(=O)n(C)c3cc(Cl)ccc23)cc1OCC | -3.7

SMILES | hERG current change (%, negative = inhibition) at 10uM [%]
NC(CO)(CO)CO.O=C(c1ccccc1)c1ccc2n1CCC2C(=O)O (centres unmarked) | -3.5
Cc1cc(C)n(-c2nc(C)nc(N)n2)n1 | 10.3
O=C(CSc1nc(C2CCCCC2)nc2ccccc12)N1CCCC1 | -12.6
Cc1ccc2cc(CCNC(=O)c3cccc([N+](=O)[O-])c3)c(=O)[nH]c2c1 | -20.2
COc1ccc2nc(C)cc(NCCN3CCOCC3)c2c1 | 15.4
CN(C(=O)C1CCC(=O)N(CCCN2CCCC2=O)C1)C(C1CC1)C1CC1 (centres unmarked) | 12.1
CCc1cccc(CC)c1NC(=O)C1CN(S(=O)(=O)c2ccccc2)CCN1S(=O)(=O)c1ccccc1 (centres unmarked) | 9.16
CC(C)C[C@@H](CN=[N+]=[N-])N1CCN(CC(C)C)CCC1=O | -3.55
Cc1cc(C)c(OCC(=O)NCC(c2ccco2)N2CCCCC2)c(C)c1 (centres unmarked) | -52.1
COc1ccc(C(=O)C2CCCN(Cc3ccc4c(c3)OCCO4)C2)cc1F (centres unmarked) | -74.7
O=C(C1CCCO1)N1CCN(C(=S)Nc2ccc(Cl)c(Cl)c2)CC1 (centres unmarked) | -30.2
CCN(CC)CCN(CC(=O)N(C1CCCCC1)C1CCCCC1)C(=O)c1ccco1.O=C(O)C(=O)O | 23.2
CCOC(=O)c1sc2nc(SCC#N)n(CCCN3CCCC3=O)c(=O)c2c1C | -62.9
O=C(NCc1ccccc1)c1ccc2nnsc2c1 | -1.17
COC(=O)C(C#N)c1nc2ccccc2nc1N1CCCC1 (centres unmarked) | -0.357
COc1cc(C2c3c(oc4c(C)cc(C)cc4c3=O)C(=O)N2Cc2cccnc2)ccc1O (centres unmarked) | 5.03
CCCNC(=O)c1ccc(N2CCC3(CC2)CC(c2ccccc2)=NO3)c(NC(=O)c2cccc(OC)c2)c1 | -68.6
CCN=C1S/C(=C\c2cn(C(C)=O)nc2-c2ccccc2)C(=O)N1CC | 8.23
Nc1c2c(nc3ccc(Br)cc13)N(C1CCCCC1)CC2.O=C(O)C(=O)O | -70.1
CCN(Cc1ccncc1)C(=O)c1cc(COc2ccc(C)c(C)c2)on1 | -69.5
CCN(CC)C(=O)c1ccc(C)c(Br)c1 | -0.776
Cn1c(=O)cc(SCC(=O)NCCC2=CCCCC2)c2cc(Cl)ccc21 | 5.01
Cc1ccc(C(=O)NC(=S)NCCN2CCOCC2)cc1 | 23.3

SMILES | hERG current change (%, negative = inhibition) at 10uM [%]
C/C(=N\Nc1ccccc1C(=O)O)c1ccncc1 | 0.449
Cn1cc(C(=O)c2cccc(Cl)c2Cl)cc1C(=O)O | 10.2
O=c1[nH]c(O)c(/C=C2\C=Nc3ccccc32)[nH]1 | 20.9
CCCC(=O)N1CCN(c2nnc(-c3ccccc3)c3ccccc23)CC1 | -45.4
CCN1CCc2c(sc(NC(=O)c3ccc(S(=O)(=O)N4CCOCC4)cc3)c2C(N)=O)C1 | -21.9
Cc1cc(C)n(-c2nc(NCCCN(C)C)c3c4c(sc3n2)COC(C)(C)C4)n1 | -14.1
O=C1OC(c2ccc(Cl)cc2)=N/C1=C\N1CC2CC(C1)c1cccc(=O)n1C2 (centres unmarked) | -72
C=C[C@]1(C)C[C@@H](OC(=O)CSCCN(CC)CC)[C@]2(C)C(C)CC[C@]3(CCC(=O)[C@H]32)[C@@H](C)[C@@H]1O (some centres unmarked) | -61.9
COc1cc(/C=C/c2cccc[n+]2C)ccc1OCC(=O)Nc1ccccc1C.[I-] | 8.13
CCc1ccc(C(=O)CN(C#N)c2nc(C)cc(C)n2)cc1 | -75.6
OC1CCN(Cc2ccc(OCc3ccccc3)cc2)CC1 | -5.07
c1ccc(C2CN3CCC2CC3)cc1 (centres unmarked) | -5.74
CC1(C)CC(=O)C=C(Nc2ccc3c(c2)OCCO3)C1 | 17.7
Cc1cccn2c(=O)c3cc(C#N)c(=NC(=O)c4ccncc4)n(CCCOC(C)C)c3nc12 | -85.1
COc1ccc(C(=O)N/N=C/c2sc(=O)n(Cc3cccc(C(=O)O)c3)c2Cl)cc1 | -1.9
O=C(c1ccc(-n2cncn2)c([N+](=O)[O-])c1)N1CCN(S(=O)(=O)c2c(F)cccc2F)CC1 | -56.8
O=C(C1CCN(S(=O)(=O)c2ccc(Br)s2)CC1)N1CCN(c2ccccc2)CC1 | -10.5
Cc1cc(NC(=O)C2CCN(S(=O)(=O)Cc3ccccc3)CC2)ccc1-n1cnnn1 | -9.11
O=C1CC(c2ccco2)CC2=C1C=Nc1ccccc1N2 (centres unmarked) | -24.9
COc1ccc(C)cc1NC(=O)CSc1nnc(-c2ccccn2)n1Cc1ccco1 | -15.8
COc1ccc(NC(=O)CN(C)C(=O)c2ccc(N3CCCCCC3)c([N+](=O)[O-])c2)cc1 | -51.6
COC(=O)c1ccc2nc(C)cc(Nc3ccc(N(C)C)cc3)c2c1.Cl | -67.1
COc1ccc(-c2nn(CCC(=O)O)cc2/C=C/C(=O)O)cc1[N+](=O)[O-] | 5.53

SMILES | hERG current change (%, negative = inhibition) at 10uM [%]
O=C(CN1CCN(Cc2ccc3c(c2)OCO3)CC1)NCC(F)(F)F | 5.34
Cc1ccc(-c2cc(C(F)(F)F)n3nc(C(=O)NCCCn4ccnc4)cc3n2)cc1C | -20.6
C=CCOCCN(CCOCC=C)C1=NS(=O)(=O)c2ccccc21 | 12.5
O=C1OC(CC(=O)N(Cc2nnc(-c3ccccc3Cl)o2)C2CC2)c2ccccc21 (centres unmarked) | -40.3
Cc1ccnc(-n2c(C)cc(/C=C3\C(=O)NC(=S)N(C)C3=O)c2C)c1 | 12.9
Cc1oc(C(C)(C)C)cc1C(N)=O | 12.7
CCOc1ccc(NC(=O)NCCCN2CCCC2)cc1 | -1.89
Nc1ccc(N=Nc2ccccc2O)c(N)c1 | 10.9
COc1ccc(N2CCN(C(=O)c3ccc(F)cc3)CC2)c([N+](=O)[O-])c1 | -70.1
CCn1c(COc2cccc(C)c2)nnc1SCC(=O)Nc1cccc(C(=O)O)c1 | 9.41
O=C(Cc1ccccc1)NN1C(=O)C2C3C=CC(C3)C2C1=O (centres unmarked) | 12.4
CCOC(=O)Cn1c2c(c(=N)c3c1CCC3)CCC2.Cl | 8.34
CC1CCN(C(c2cc3cc4c(cc3[nH]c2=O)OCO4)c2nnnn2CC2CCCO2)CC1 (centres unmarked) | -3.99
CCOC(=O)CSc1nc2ccccc2c(=O)n1CC | -14.6
Cn1c(N)c(C(=O)COC(=O)c2ccco2)c(=O)n(C)c1=O | 5.09
Cc1ccccc1N/N=C/c1sc(=O)n(Cc2cccc(C(=O)O)c2)c1Cl | 38.9
Cc1nonc1NC(=O)OC1CCCCC1 | 1.97
Cc1ccc(CS(=O)(=O)CCC(=O)NCCN2CCCCC2C)cc1 (centres unmarked) | -2.59
Cc1ccc(-n2nc(C)c3c(C)c(CCC(=O)O)c(C)nc32)cc1C | 30.7
O=C(NCCCN1CCOCC1)/C(=C/c1ccco1)NC(=O)c1ccccc1 | 1.44
